Screening data deposited in PubChem by National Center for Advancing Translational Sciences (NCATS).
HT1080NT lethal = kills 2HG-producing HT-1080-NT fibrosarcoma cells; Potency, µM (series often up to 46.1 µM), for inactives: at the top dose activity, negative = less viability, most hits filed as cytotoxic; AID 686970; hit rate 1.6% among 360,000; HT-1080-NT fibrosarcoma viability, CellTiter-Glo ATP luminescence, 48 h;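 note: NT is the 2HG producing partner of a matched IDH1 knockdown line; potency is the fitted concentration of half-maximal effect; 0% = DMSO-treated cells and -100% = media-only wells without cells; nearly all actives have a fitted effect of over 55% in size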
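Fibrosarcoma NT cells, 750 per well in 5% FBS RPMI, were exposed to compound for 48 hours. Viability: CellTiter-Glo luminescence.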
TDP1 cell CPT = growth inhibition of DT40 Tdp1-/-;hTDP1 cells with camptothecin (screen for TDP1 inhibitors); chicken DT40 Tdp1-/-;hTDP1 cells + 20 nM CPT, ATP luminescence, 48 h; Potency, µM (titrated, usually from 46.2 µM), inactives show at the top dose activity change, negative = growth inhibition, most hits filed as inhibitors; hit rate 12% among 420,000; AID 686979; note: potency is the fitted concentration of half-maximal effect; nearly all actives have a fitted effect of over 55% in size
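Cell growth measured by CellTiter-Glo luminescence after a minimum 48 h, 37 C compound exposure with 20 nM CPT in Tdp1-knockout DT40 cells stably expressing hTDP1, seeded 400/well; qHTS titration format.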
HT1080 IDH1KD tx = kills HT-1080 cells with IDH1 knockdown. HT-1080 IDH1 knockdown viability, ATP luminescence, 48 h. AID 686971. hit rate 2% among 360,000. Potency, µM (titrated, usually from 46.1 µM), inactives show at the top dose activity, negative = toxicity, most hits filed as cytotoxic;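 note: potency is the fitted concentration of half-maximal effect; 0% = DMSO wells and -100% = cell-free medium wells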
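% activity derives from luminescence (CellTiter-Glo), normalised to DMSO and no-cell wells. HT-1080-IDH1KD cells, 750/well, had 48 h compound exposure at 37 °C.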
IL1B secr inh = blocks inflammasome-driven IL-1 beta release; THP-1 LPS/ATP IL-1B secretion, AlphaLISA, 16 h; stronger effect = lower value; activity change, % at 57.5 µM; hit rate 4.7% among 360,000; AID 743279; in the data active = activity change below about -50%; inconclusive = mostly about -30% to -49%
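THP-1 cells pretreated 1 hr with compounds (up to 57.5 uM final), then stimulated with LPS (250 ng/mL final) plus ATP (1.25 mM final); secreted IL-1B measured by AlphaLISA after 16 hr, decreased signal indicating inhibition.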
TDP1 cell noCPT = qHTS for Inhibitors of human tyrosyl-DNA phosphodiesterase 1 (TDP1): qHTS in cells in absence of CPT; Potency, µM (doses to about 46.2 µM), for the others: top-dose activity change, negative = growth inhibition, actives largely listed as inhibitors; DT40 Tdp1-/- hTDP1 cells, no CPT, ATP luminescence, 48 h; hit rate 15% among 420,000; note: potency is the fitted concentration of half-maximal effect; nearly all actives have a fitted effect of over 55% in size
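Camptothecin absent (DMSO only). Human TDP1-complemented DT40 knockout cells, 400 cells/well, 37 °C for minimum 48 hr; ATP measured via CellTiter-Glo, 30 min dark incubation, luminescence.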
ELG1 DNA repair = inhibitors of ELG1-dependent DNA repair in HEK293T cells. hit rate 2.3% among 330,000. HEK293T ELG1-luciferase reporter, luminescence, 16 h; DNA damage induced by 5-fluorouridine. Potency, µM (titrated, usually from 46.1 µM), for the others: at the top dose activity change, negative = inhibition, hits mostly inhibitors; note: potency is the fitted concentration of half-maximal effect; nearly all actives have a fitted effect of over 55% in size
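Luminescence from the luciferase reporter, measured 30 min after ONE-Glo reagent at room temperature, was the read-out. Beforehand, 2,000 cells per well were exposed for 16 hr at 37 °C to 5-fluorouridine together with compound or vehicle.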
* hit, by the source's call. Most compounds without a hit are left out; they make up all but 19% or so of the library. Unless noted, calls come from the whole dose curve; as a rule, active = well fitted curve in the direction sought with a large enough effect; inconclusive = small, poorly fitted or top-dose-only effect, or another doubt; inactive = no such curve, though single readings can be large; an effect the other way counts as inactive or inconclusive. Unless noted, % is set by controls: 0 for no effect and ±100 for the full control effect.

For Cc1ccc(Cc2nnc(SCC(=O)Nc3ccccc3)[nH]c2=O)cc1 the results were HT1080NT lethal 7%, TDP1 cell CPT inconclusive, HT1080 IDH1KD tx 3%, IL1B secr inh 16, TDP1 cell noCPT -3% and ELG1 DNA repair 14%.
Cc1ccc(-c2noc(-c3ccc(NC4CCCC4)c([N+](=O)[O-])c3)n2)cc1 was read as TDP1 cell CPT -29% and TDP1 cell noCPT -15%.
`Cc1ccc(C)c(S(=O)(=O)N2CCCC2CNC(=O)C(=O)NCc2ccco2)c1` (stereo unspecified) gave HT1080NT lethal 0%, TDP1 cell CPT inconclusive, HT1080 IDH1KD tx -1%, IL1B secr inh -6, TDP1 cell noCPT inconclusive and ELG1 DNA repair -9%.
`COc1ccc(C(=O)NCCN2CCN(C(=O)c3ccc(OC)cc3)CC2)cc1` gave HT1080NT lethal -3%, TDP1 cell CPT 4%, HT1080 IDH1KD tx 0%, IL1B secr inh -5, TDP1 cell noCPT -31% and ELG1 DNA repair -6%.
For COc1ccc(C(=O)CCC(=O)N2CCN(c3ccc(C)cc3)C(C)C2)cc1 (stereo unspecified) the results were HT1080NT lethal 0%, TDP1 cell CPT inconclusive, HT1080 IDH1KD tx -1%, IL1B secr inh inconclusive, TDP1 cell noCPT 23µM* and ELG1 DNA repair -1%.
CCOC(=O)c1cnc2c(ccc3ccccc32)c1Nc1ccc(Cl)cc1 was read as TDP1 cell CPT -16% and TDP1 cell noCPT -24%.
For O=C(Nc1cccc(F)c1)N1CCCC2(CCN(C(=O)c3ccco3)CC2)C1 the results were TDP1 cell CPT -121% and TDP1 cell noCPT -20%.
CCn1cc2nc(SCC(=O)Nc3ccc(C)cc3)n(Cc3ccc(C)cc3)c(=O)c2n1 was read as TDP1 cell CPT 21µM* and TDP1 cell noCPT 13µM*.
For OCCN1C2=NCCCN2c2ccccc21 the results were HT1080NT lethal 5%, TDP1 cell CPT 31%, HT1080 IDH1KD tx 8%, IL1B secr inh 27, TDP1 cell noCPT -2% and ELG1 DNA repair 14%.
Screening O=c1c2ccccc2sn1-c1cc(S(=O)(=O)N2CCOCC2)ccc1N1CCCC1 returned HT1080NT lethal inconclusive, TDP1 cell CPT 5.8µM*, HT1080 IDH1KD tx inconclusive, IL1B secr inh -107*, TDP1 cell noCPT 12µM* and ELG1 DNA repair -17%.
Screening Nc1cc(N)[nH]c(=S)n1 returned TDP1 cell CPT 1% and TDP1 cell noCPT -8%.
`COc1ccc(N(Cc2cc3cccc(C)c3[nH]c2=O)C(=O)c2cccc(Cl)c2)cc1` gave TDP1 cell CPT 10µM* and TDP1 cell noCPT 8.2µM*.
Screening N#C/C(=C/c1cccc(O)c1)C(=O)NCc1ccc(Cl)cc1 returned HT1080NT lethal inconclusive, TDP1 cell CPT inconclusive, HT1080 IDH1KD tx inconclusive, IL1B secr inh -103*, TDP1 cell noCPT 16µM* and ELG1 DNA repair inconclusive.
COc1cccc(C(=O)N/N=c2/oc3ccccc3cc2C(N)=O)c1 was read as HT1080NT lethal 9%, TDP1 cell CPT 0%, HT1080 IDH1KD tx -1%, IL1B secr inh -10, TDP1 cell noCPT -16% and ELG1 DNA repair -19%.
`CCOC(=O)c1ccc(N2CCN(c3ccccc3F)CC2)c(NC(=O)Nc2cccc(OC)c2)c1` gave HT1080NT lethal -7%, TDP1 cell CPT 13µM*, HT1080 IDH1KD tx -4%, IL1B secr inh -3, TDP1 cell noCPT 5.8µM* and ELG1 DNA repair 16µM*.
For CC(Cl)C(=O)c1c[nH]c2ccccc12 (stereo unspecified) the results were HT1080NT lethal 2%, TDP1 cell CPT 22%, HT1080 IDH1KD tx -1%, IL1B secr inh 0, TDP1 cell noCPT -10% and ELG1 DNA repair -7%.
`Cc1nnc(N/N=C/c2ccc(-c3ccc(Br)cc3)o2)n1N` gave HT1080NT lethal inconclusive, TDP1 cell CPT inconclusive, HT1080 IDH1KD tx inconclusive, IL1B secr inh 0, TDP1 cell noCPT inconclusive and ELG1 DNA repair 2%.
OC(COc1ccc2c(c1)CCC2)Cn1cnc2ccccc21 (stereo unspecified) was read as HT1080NT lethal -15%, TDP1 cell CPT 10µM*, HT1080 IDH1KD tx -26%, IL1B secr inh 1, TDP1 cell noCPT 18µM* and ELG1 DNA repair 21%.
Cc1cccc(C(=O)OCC(=O)N2CCCCCC2)c1C was read as HT1080NT lethal 27%, TDP1 cell CPT inconclusive, HT1080 IDH1KD tx 28%, IL1B secr inh -27, TDP1 cell noCPT 21µM* and ELG1 DNA repair inconclusive.
`CSc1ncc(Cl)c(C(=O)NCc2ccc(C)cc2)n1` gave TDP1 cell CPT -29% and TDP1 cell noCPT inconclusive.
`O=C(Nc1cccc(Cl)c1)c1cccc(Oc2ccc([N+](=O)[O-])cc2Cl)c1` gave HT1080NT lethal inconclusive, TDP1 cell CPT inconclusive, HT1080 IDH1KD tx inconclusive, IL1B secr inh -59*, TDP1 cell noCPT inconclusive and ELG1 DNA repair inconclusive.
For COC(=O)c1cccc(NC(=S)NCCC2=CCCCC2)c1 the results were HT1080NT lethal -24%, TDP1 cell CPT 12µM*, HT1080 IDH1KD tx 21µM*, IL1B secr inh 23, TDP1 cell noCPT 10µM* and ELG1 DNA repair inconclusive.
`COc1ccc(CCNC(=O)C2CC(c3cccc([N+](=O)[O-])c3)=NO2)cc1` (stereo unspecified) gave HT1080NT lethal 12%, TDP1 cell CPT -19%, HT1080 IDH1KD tx 5%, IL1B secr inh -4, TDP1 cell noCPT inconclusive and ELG1 DNA repair inconclusive.
Clc1ccc(CN2CCN(c3ncccn3)CC2)cc1 was read as HT1080NT lethal 11%, TDP1 cell CPT -26%, HT1080 IDH1KD tx 12%, IL1B secr inh -11, TDP1 cell noCPT -17% and ELG1 DNA repair -9%.
Screening Nc1ccc2c(c1)C(O)c1cccc(C(=O)O)c1-2 (stereo unspecified) returned HT1080NT lethal 11%, TDP1 cell CPT -1%, HT1080 IDH1KD tx 3%, IL1B secr inh 7 and TDP1 cell noCPT -7%.
